High-throughput results from PubChem.
Only some compounds are listed: those with a hit (about 2.8% of all), similar ones and a draw of the others.
HSP90 inh – blocks HSP90-mediated luciferase refolding in reticulocyte lysate | Rabbit reticulocyte lysate, luciferase refolding luminescence, 3 h | inhibition, % at 5.6 µM | 0.91% of 290,000 active;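 active = inhibition above the screen-wide mean plus 3 SD, computed separately per campaign, cut at about 16% in these data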;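 note: inhibitors lower the luminescence because luciferase stays unfolded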
SENP6 block – SENP6 protease inhibition; Q9GZR1; Recombinant SENP6 catalytic domain, aminoluciferin luminescence; inhibition, % at 10 µM; 1.8% of 330,000 active;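 active = inhibition above about 50% at the single tested dose, limit read from the data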
SENP7 block – blocks the human protease SENP7. inhibition, % at 5 µM. recombinant SENP7, Z-RLRGG-aminoluciferin luminescence, 40 min. 1.5% of 330,000 active;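 active = inhibition above about 50% at the single test dose, limit read from the data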
SENP8 block-1 – inhibitors of human SENP8 protease. Q96LD8. 1.2% of 330,000 active. inhibition, % at 10 µM. purified SENP8, Z-RLRGG-aminoluciferin cleavage, luminescence; in the data active = inhibition above about 50%
Target sequence (Q96LD8 whole entry, looked up): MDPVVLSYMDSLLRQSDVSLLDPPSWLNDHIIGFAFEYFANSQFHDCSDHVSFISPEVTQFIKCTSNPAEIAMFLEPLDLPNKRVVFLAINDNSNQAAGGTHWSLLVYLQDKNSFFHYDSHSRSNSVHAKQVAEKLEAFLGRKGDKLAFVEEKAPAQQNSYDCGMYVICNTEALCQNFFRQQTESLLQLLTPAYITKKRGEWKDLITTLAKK
SENP8 block-2 – blocks human SENP8 cleavage of Nedd8 substrate; Q96LD8; recombinant SENP8, Nedd8 substrate fluorescence; inhibition, % at 20 µM; 0.64% of 360,000 active; AID 602440; in the data active = inhibition mostly above about 40%, no sharp cut-off; inactive = mostly below about 27%
SENP8 confirm – human SENP8 inhibition, confirmed; shares compounds with SENP7 block; Recombinant SENP8, Z-RLRGG-aminoluciferin luminescence, 60 min; inhibition, % at 12.5 µM; 40% of 6,200 active; AID 488912;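 active = mean inhibition across replicates above about 50%, limit read from the data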
SENP6 conf – confirmation of human SENP6 protease inhibitors; shares compounds with SENP7 block; recombinant SENP6, Z-RLRGG-aminoluciferin luminescence; inhibition, % at 12.5 µM; 58% of 6,200 active; AID 488915
SENP7 confirm – human SENP7 inhibition, confirmed | shares compounds with SENP7 block | AID 488917 | inhibition, % at 12.5 µM | 69% of 6,200 active | recombinant SENP7, Z-RLRGG-aminoluciferin luminescence, 40 min
Casp3 select – caspase-3 inhibition (SENP selectivity assay); purified caspase-3, Z-DEVD-aminoluciferin luminescence, 60 min; 60% of 6,200 active; shares compounds with SENP7 block; AID 488918; inhibition, % at 12.5 µM;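 active = mean inhibition above about 50%, limit read from the data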
Target sequence (P42574 28-227 limits assumed): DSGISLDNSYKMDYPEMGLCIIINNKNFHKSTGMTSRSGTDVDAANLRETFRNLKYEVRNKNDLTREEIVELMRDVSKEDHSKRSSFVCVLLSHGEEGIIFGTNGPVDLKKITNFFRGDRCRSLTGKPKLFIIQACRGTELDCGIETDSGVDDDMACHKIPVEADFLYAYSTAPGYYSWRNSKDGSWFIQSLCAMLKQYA
SENP luc ctr – counter-screen for SENP inhibitors: luminescence interference; shares compounds with SENP7 block; Pre-incubated SENP8/Z-RLRGG-aminoluciferin, luciferase luminescence interference; inhibition, % at 12.5 µM; 39% of 6,200 active; AID 488919;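 active = mean inhibition above about 50% when retested at one dose, limit read from the data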
Hits are given with their value; . = inactive; / = not tested or not shown.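 Rule for the calls, unless noted: active = mean inhibition above about 50% in the one-dose retest (limit read from the data); inactive = the rest.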

SMILES | HSP90 inh | SENP6 block | SENP7 block | SENP8 block-1 | SENP8 block-2 | SENP8 confirm | SENP6 conf | SENP7 confirm | Casp3 select | SENP luc ctr
N#CCc1c(C#N)c(N)nc(N2CCN(S(=O)(=O)c3ccccc3F)CC2)c1C#N | . | . | . | . | . | / | / | / | / | /
COc1ccc(NC(=O)Nc2cc(C)ccc2F)cc1 | . | 92 | . | 88 | . | . | 92 | 101 | 91 | 59
COc1ccc(CCC(=O)Nc2ccc(Br)cn2)cc1 | . | . | . | . | . | / | / | / | / | /
O=C1c2ccccc2[C@@H]2CC(O)C(O)CCN12 (stereo not given in full) | / | / | . | / | . | / | / | / | / | /
COc1ccc(C(=O)Nc2ccc3c(c2)OCCO3)c(OC)c1 | / | / | / | / | . | / | / | / | / | /
O=C1CC(O)(C(F)(F)F)Oc2c1ccc1ccccc21 (stereo not given) | . | 82 | 54 | 77 | . | 86 | 84 | 96 | 81 | 86
COc1ccccc1/C=C/c1ccc2cccc(O)c2n1 | . | 81 | . | 51 | . | . | 72 | 92 | 57 | .
COc1cccc(NC(=O)Nc2ccccc2Br)c1 | . | 89.5 | 82.2 | 66.0 | . | 76.6 | 77.9 | 93.8 | 69.8 | .
O=c1[nH]c(C(F)(F)F)nc2ccccc12 | . | . | . | . | . | / | / | / | / | /
O=C(Nc1ccsc1C(=O)O)c1cccc(Oc2ccccc2)c1 | . | 93.1 | . | 90.7 | . | 94.9 | 95.6 | 98.7 | 78.8 | 95.0
O=C(NNC(=S)Nc1ccccc1)Nc1ccccc1 | . | . | . | . | . | / | / | / | / | /
Cc1ccc(C(=O)O/N=C(\N)c2ccc(Br)cc2)cc1 | . | . | . | . | . | / | / | / | / | /
Cc1ccc2cc3c(NS(=O)(=O)c4cccc5nonc45)nn(CC(C)C)c3nc2c1 | . | . | . | . | . | / | / | / | / | /
Cc1ccc(/C=N/Nc2nnc(Cl)c3ccccc23)cc1 | . | 93 | 95 | 86 | . | . | . | . | . | .
COc1ccc(/C=N/NC(=O)c2ccoc2C)cc1OC | . | 56.3 | . | . | . | . | . | 69.8 | 79.5 | 52.0
Cc1ccc(/C=N/Nc2cccc3cccnc23)c(O)c1 | . | 78 | 92 | 70 | . | 86 | 93 | 78 | 77 | 58
COC(=O)c1c[nH]n2c(=O)cc(C)nc12 | . | . | . | . | . | / | / | / | / | /
Cc1sc(NC(=S)Nc2ccc(F)cc2)c(C(N)=O)c1C | . | / | / | / | . | / | / | / | / | /
Cc1ccc2nc(-c3ccc(NC(=O)COCC(=O)O)cc3)sc2c1 | . | 79 | 63 | 82 | . | 90 | 90 | 99 | 82 | 87
CC(Oc1ccc2ccccc2c1)C(=O)N/N=C/c1cccnc1 (stereo not given) | . | . | . | . | . | / | / | / | / | /
C/C(=N/NC(=O)c1cc(C2CC2)[nH]n1)c1cccs1 | . | . | 66 | . | . | 64 | 62 | 88 | 89 | 71
NC(=O)C(CC(=O)O)NC(=O)[C@@H]1CCOc2c(I)cc([N+](=O)[O-])cc2C(=O)N[C@@H](CO)C(=O)N[C@@H](Cc2ccc(O)cc2)C(=O)N1 (stereo not given in full) | . | . | . | . | / | / | / | / | / | /
C(=N\Nc1nc(-c2ccccc2)cs1)/c1cccs1 | . | 64 | . | . | . | 63 | 65 | 88 | . | .
COc1ccc(NC(=O)c2ccc(OCC3CCCO3)cc2)cc1Cl (stereo not given) | / | 55 | 67 | . | . | . | . | 73 | . | .
O=C(Nc1cccc(F)c1)c1ccc2ncsc2c1 | . | . | . | . | . | / | / | / | / | /
CC(Nc1cc(N2CCNCC2)ccc1[N+](=O)[O-])c1ccccc1 (stereo not given) | . | . | . | . | . | / | / | / | / | /
CC(=Nc1ccccc1O)c1sc2ccccc2c1O | . | . | . | . | . | / | / | / | / | /
COc1ccccc1-c1nnc(Nc2nc3c(OC)cccc3s2)o1 | . | . | 76 | . | . | . | . | . | . | .
Cc1ccc(/C=N/NC(=O)c2nn(C)cc2Cl)cc1 | . | . | . | . | . | / | / | / | / | /
O=C(Nc1ccccc1)Nc1ccc(F)cc1F | . | 67 | 70 | . | . | 59 | 56 | 82 | 67 | .
